High-throughput results (PubChem BioAssay)
Compounds with a hit are over-represented: about 7.3% of the library has one in this group of screens.
ELG1 genotoxic = qHTS screen for small molecules that induce genotoxicity in human embryonic kidney (HEK293T) cells expressing luciferase-tagged ELG1. HEK293T ELG1-luciferase reporter, luminescence, 16 h. Potency, µM (series often up to 46 µM), hits mostly activators. 330,000 compounds, 1.3% hits. AID 504466, 2011; note: nearly all actives have a fitted effect of over 60% in size
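Quantitative HTS format in 1536-well plates. HEK293T ELG1-luciferase reporter cells receive test compound and are incubated 16 hr at 37 °C, 5% CO2; ONE-Glo added, 30 min room temperature, then luminescence read.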
KinaseGlo FLuc = Counterscreen for Luciferase (Kinase-Glo TM) Inhibition; Luciferin 4-monooxygenase (Photuris pensylvanica), Q27757; Kinase-Glo luciferase, ATP luminescence, 8 min; Potency, µM (highest dose often 38.3 µM), usual class: inhibitors; 200,000 compounds, 0.28% hits; note: nearly all actives have a fitted effect of over 60% in size
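Luminescence was the read-out, taken after 8-minute incubation at ambient temperature. Luciferase turned over luciferin with 10 uM ATP in imidazole pH 7.2 buffer containing KCl, MgCl2, Tween 20 and BSA.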
Rab9 prom act = qHTS Assay for Rab9 Promoter Activators | AID 485297, 2010 | Huh7 Rab9 promoter-luciferase reporter, luminescence, 24 h | 320,000 compounds, 2.8% hits | Potency, µM (top dose mostly 9.22 µM), most hits filed as activators; note: nearly all actives have a fitted effect of over 60% in size
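Using Huh7 cells stably transfected with Rab9 promoter–luciferase, compounds were incubated 24 h at 37 °C, 5% CO2; luciferase luminescence was read 10 min after reagent addition.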
FLuc counter = qHTS profiling assay for firefly luciferase inhibitor/activator using purifed enzyme and Km concentrations of substrates (counterscreen for miR-21 project) | AID 588342, 2011 | Luciferin 4-monooxygenase (Photinus pyralis), P08659 | Potency, µM (series often up to 57.5 µM), hits mostly inhibitors | purified FLuc, Km substrates, luminescence inhibition | 360,000 compounds, 6.9% hits; note: nearly all actives have a fitted effect of over 55% in size
Target sequence (P08659 whole entry, looked up): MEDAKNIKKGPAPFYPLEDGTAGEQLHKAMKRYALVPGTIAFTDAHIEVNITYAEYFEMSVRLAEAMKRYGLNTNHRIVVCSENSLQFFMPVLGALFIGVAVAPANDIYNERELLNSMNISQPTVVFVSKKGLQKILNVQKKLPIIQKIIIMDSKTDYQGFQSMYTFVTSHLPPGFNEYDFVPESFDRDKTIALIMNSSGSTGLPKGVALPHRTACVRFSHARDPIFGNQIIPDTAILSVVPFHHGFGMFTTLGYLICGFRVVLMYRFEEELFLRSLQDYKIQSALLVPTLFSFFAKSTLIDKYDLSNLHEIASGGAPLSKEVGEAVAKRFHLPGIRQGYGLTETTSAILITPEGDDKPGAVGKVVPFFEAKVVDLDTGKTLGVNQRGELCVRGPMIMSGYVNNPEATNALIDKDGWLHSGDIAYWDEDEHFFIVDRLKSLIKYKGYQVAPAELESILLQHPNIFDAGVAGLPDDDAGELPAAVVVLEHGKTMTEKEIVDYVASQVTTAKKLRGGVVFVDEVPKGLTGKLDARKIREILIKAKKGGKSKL
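Purified P. pyralis luciferase (10nM final) with 10uM D-luciferin and 10uM ATP (Km levels) in 50mM Tris acetate pH 7.5, 10mM Mg acetate, 0.01% Tween-20, 0.05% BSA; qHTS 6-point titration, ~60 µM downward; luminescence read.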
SMN2 splice enh = qHTS Assay for Enhancers of SMN2 Splice Variant Expression; HEK293 SMN2-luciferase splicing reporter, luminescence, 30-36 h; Potency, µM (titrated, usually from 46.1 µM), most hits filed as activators; 210,000 compounds, 2.8% hits; note: nearly all actives have a fitted effect of over 55% in size
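HEK293 cells carry an SMN2 minigene-luciferase reporter in which exon 7 inclusion puts luciferase in frame. Cells were seeded at 2000 cells/well, attached for 10-12 hours, then exposed to compounds for 30-36 hours at 37C before ONE-Glo luminescence.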
NPC1 prom act = qHTS Assay for NPC1 Promoter Activators. Huh7 NPC1 promoter luciferase reporter, 24 h. AID 485313, 2010. Potency, µM (highest dose often 9.22 µM), usual class: activators. 320,000 compounds, 2.4% hits; note: nearly all actives have a fitted effect of over 60% in size
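Luminescence read-out of NPC1 promoter-driven luciferase in stably transfected Huh7 cells; compounds delivered in DMSO and left 24 h at 37C, 5% CO2, qHTS titration format.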
Of the large screens only hits and unclear results are named; the others gave an inactive call. Calls come from the whole dose curve; as a rule, active = well fitted curve in the direction sought with a large enough effect; inconclusive = small, poorly fitted or top-dose-only effect, or another doubt; inactive = no such curve, though single readings can be large; an effect the other way counts as inactive or inconclusive.

Cc1occc1C(=O)O/N=C(\N)c1ccc(Cl)cc1	ELG1 genotoxic inconclusive, Rab9 prom act 4µM, FLuc counter 9.5µM, NPC1 prom act inconclusive (no result: KinaseGlo FLuc, SMN2 splice enh)
COc1ccc(S(=O)(=O)N/N=C(/C)c2cccc(NC(=O)c3ccccc3Cl)c2)cc1	FLuc counter 27µM
COc1cc(NC(=O)c2noc3c2CCc2ccccc2-3)cc(OC)c1OC	FLuc counter inconclusive (no result: ELG1 genotoxic, KinaseGlo FLuc, Rab9 prom act, NPC1 prom act)
O=C(Nc1nnc(-c2ccco2)s1)C1CCCCC1	Rab9 prom act 3.2µM, FLuc counter inconclusive, NPC1 prom act 3.5µM
CCOC(=O)CCc1c(C)c2ccc(OCc3ccc([N+](=O)[O-])cc3)cc2oc1=O	none
O=C(Nc1ccc(F)cc1)Nc1nnc(SCC(=O)N2CCCCC2)s1	none (no result: ELG1 genotoxic, KinaseGlo FLuc, Rab9 prom act, SMN2 splice enh, NPC1 prom act)
O=C(CCCCCN1CCN(c2ccccc2-c2ccccc2)CC1)NC1CCCc2ccccc21 (stereo not given)	none (no result: ELG1 genotoxic, KinaseGlo FLuc, FLuc counter, SMN2 splice enh)
COc1cccc(Nc2nc(-c3ccc(O)cc3)cs2)c1	ELG1 genotoxic inconclusive, FLuc counter 15.1µM, NPC1 prom act inconclusive
Cc1cccc(C(=O)Nc2cccc(NC(=O)c3ccccc3)c2)c1	FLuc counter 17µM (no result: KinaseGlo FLuc, SMN2 splice enh)
COc1cccc(CNC(=O)c2cc3c(=O)n(Cc4cccnc4)ccc3nc2C)c1	none (no result: ELG1 genotoxic, KinaseGlo FLuc, Rab9 prom act, SMN2 splice enh, NPC1 prom act)
COc1ccc(C(=O)Nc2ccccc2C(=O)Nc2cccc(C)n2)cc1	FLuc counter 5.4µM, NPC1 prom act inconclusive (no result: KinaseGlo FLuc, SMN2 splice enh)
N/C(=N\OC(=O)c1cccc(Cl)c1)c1cccnc1	ELG1 genotoxic 10µM, FLuc counter 6.75µM
COc1ccc(/C=C2/N=C(c3cccs3)OC2=O)cc1OC(C)C	FLuc counter 6.7µM
CCCCNC(=O)c1ccc2c(OCC)n(CCCC)nc2c1	none
Cc1cc(OCC(=O)Nc2ccncc2)c(C)cc1Br	FLuc counter inconclusive
O=C(CCC1CCCN(C(=O)c2ccc3c(c2)OCCO3)C1)NCc1ccccc1F (stereo not given)	ELG1 genotoxic inconclusive, Rab9 prom act 2.8µM, FLuc counter 17µM (no result: KinaseGlo FLuc, SMN2 splice enh)
COc1ccc(Nc2nc(-c3sc(NC(C)=O)nc3C)cs2)cc1	FLuc counter inconclusive
CCOC(=O)c1ccc(NC(=O)C(Cc2ccccc2)NS(=O)(=O)c2ccc(Br)s2)cc1 (stereo not given)	none (no result: ELG1 genotoxic, KinaseGlo FLuc, Rab9 prom act, NPC1 prom act)
Cc1ccc2c(c1)c(=O)c(C(=O)c1ccncc1)cn2CC(=O)Nc1ccc(C(C)C)cc1	none (no result: ELG1 genotoxic, KinaseGlo FLuc, Rab9 prom act, SMN2 splice enh, NPC1 prom act)
Cc1cc(C)cc(OCC(=O)Nc2nonc2NC(=O)COc2cc(C)cc(C)c2)c1	none
O=C(CCc1ccccc1)Nc1ccc(F)cc1F	ELG1 genotoxic inconclusive, Rab9 prom act inconclusive, FLuc counter inconclusive
COc1ccc(C)cc1NC(=O)CNC(=O)c1sc2ccccc2c1Cl	none (no result: KinaseGlo FLuc, SMN2 splice enh)
Cc1cnc(C(=O)Nc2nccs2)cn1	Rab9 prom act 3.2µM, FLuc counter inconclusive, NPC1 prom act inconclusive
Cc1[nH]n(-c2ccccc2)c(=O)c1N=Nc1nccs1	FLuc counter 19µM
COc1ccc(/C=C2\NC(=O)C(C=NCc3ccccc3)=C2O)cc1	FLuc counter inconclusive
Cc1ccc2cccc(NC(=O)C(C)Oc3ccc(Cl)cc3Cl)c2n1 (stereo not given)	none (no result: ELG1 genotoxic, KinaseGlo FLuc, Rab9 prom act, NPC1 prom act)
Cc1nonc1NC(=O)CSc1ccccn1	none (no result: KinaseGlo FLuc, SMN2 splice enh)
COc1ccc(S(=O)(=O)N/N=C(/C)c2ccco2)cc1	ELG1 genotoxic inconclusive, Rab9 prom act 2.5µM, FLuc counter 17µM, NPC1 prom act inconclusive (no result: KinaseGlo FLuc, SMN2 splice enh)
Cc1ccc(Cl)cc1NC(=O)Nc1nnc(N2CCCC(C)C2)s1 (stereo not given)	none (no result: ELG1 genotoxic, KinaseGlo FLuc, Rab9 prom act, SMN2 splice enh, NPC1 prom act)
CCn1c(CCNC(=O)c2cccs2)nnc1SCC(=O)Nc1ccc(Cl)cc1	FLuc counter 17µM
O=C(CNC(=O)c1ccccc1F)OCc1nc2ccccc2s1	FLuc counter 17µM
